Data as given in PubChem BioAssay.

What follows are compounds tested on XIP peptide (Xip251-270) binding (assay: XIP fragment 251-270 binding compounds – biochemical, small-molecule microarray, fluorescence 635/667 nm, 0.1 µg/mL protein, primary screen (AID 1182)). Conditions: fluorescent protein binding, 635 nm, higher = more signal, called active from +8 up or from −8 down.

Composite z-score, inactive:
C#C[C@@H](CC)O[Si](C#Cc1ccc(Oc2ccccc2)cc1)(C(C)C)C(C)C 0.0878, COC(=O)[C@]1(CO)N=C(c2ccc(OCCCO)cc2)O[C@@H]1c1ccccc1N=[N+]=[N-] 0.816, COc1ccc([Si](C)(C)[C@@H]2[C@@H](CC(=O)N3CCC[C@H]3CO)O[C@]3(C(=O)N(Cc4cccc(N5CCC5=O)c4)c4ccccc43)[C@H]2C)cc1 1.07, COC(=O)[C@@]1(Cc2ccc(OC)cc2)[C@H]2c3cc(C(=O)N4CCCC4)n(Cc4cc(F)c(F)c(F)c4)c3C[C@H]2CN1C(=O)c1ccccc1 0.902, C=C(CCCC)C(=O)CC[C@@H](OC(C)=O)c1cccc(OCCO)c1 -0.0399, COc1ccc([Si](C)(C)[C@@H]2[C@@H](CCO)O[C@]3(C(=O)N(Cc4ccc(NC(C)=O)cc4)c4ccccc43)[C@H]2C)cc1 0.935, CN(C)c1ccc(C(O)C2C=CC3C(=O)N(c4ccccc4)C(=O)C3N2Nc2ccccc2F)cc1 (stereo not given) 0.324, CC(C)(C)OC(=O)CC[C@]1(C(=O)NCc2ccccc2)N=C(c2ccc(OCCCO)cc2)O[C@H]1c1ccccc1 0.124, CC(C)[Si]1(C(C)C)O[C@@H](c2ccccc2)c2cc(C3CC3)nc(-c3ccccc3)c21 -0.431, CC(C)NC(=O)[C@@]1(c2ccc([N+](=O)[O-])cc2)CC(=O)N(CC23CC4CC(CC(C4)C2)C3)[C@@H]1c1ccc(CO)cc1I 0.805
